# Bioassay records (PubChem BioAssay)
# CHT allo act – human CHT allosteric activation; Q9GZV3; CHT-expressing cells, membrane potential dye, choline EC20; stronger effect = higher value; LV-AA mutant CHT in HEK293 cells; B-score at 10 µM; hit rate 0.49% among 310,000; AID 488977;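 active = initial fluorescence not abnormally high and integrated response B-score, plate-corrected, over 3 SD above library mean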
# Target sequence (Q9GZV3 whole entry, looked up): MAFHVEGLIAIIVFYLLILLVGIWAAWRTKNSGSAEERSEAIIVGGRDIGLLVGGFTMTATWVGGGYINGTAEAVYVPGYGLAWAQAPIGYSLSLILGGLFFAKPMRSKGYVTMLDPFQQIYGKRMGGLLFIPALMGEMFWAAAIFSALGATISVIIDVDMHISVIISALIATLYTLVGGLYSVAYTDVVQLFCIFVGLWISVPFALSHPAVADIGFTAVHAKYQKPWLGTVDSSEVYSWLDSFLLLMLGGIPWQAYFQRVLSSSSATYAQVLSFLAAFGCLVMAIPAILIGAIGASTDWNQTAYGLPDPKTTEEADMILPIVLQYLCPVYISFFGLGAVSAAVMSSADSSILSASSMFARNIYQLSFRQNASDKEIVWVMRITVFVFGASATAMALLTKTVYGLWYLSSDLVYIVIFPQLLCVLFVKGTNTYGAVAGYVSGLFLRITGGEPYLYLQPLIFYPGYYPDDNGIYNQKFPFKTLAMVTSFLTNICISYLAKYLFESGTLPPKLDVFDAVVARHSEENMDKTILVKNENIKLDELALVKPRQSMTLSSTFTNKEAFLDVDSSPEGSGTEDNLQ
# ANO1 activ – activators or potentiators of mouse TMEM16A chloride channel. Q8BHY3. HEK293 TMEM16A/YFP-H148Q/I152L, iodide quench fluorescence; stronger effect = lower value. B-score at 10 µM. hit rate 0.3% among 340,000;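 active = fluorescence-ratio B-score plate-corrected deviation score at least 3 library SD below zero, with starting fluorescence score within 5 deviations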;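 also: channel opened by trigger with iodide after compound preincubation; score built on the fluorescence ratio of max minus min over baseline; more negative score means more quench and so TMEM16A activation or potentiation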
# TMEM16A inh – blocks the mouse calcium-activated chloride channel TMEM16A | normalized B-score (activity score, 25-100; higher = stronger inhibition) at 10 µM | HEK293 TMEM16A/YFP iodide influx fluorescence, ionomycin | hit rate 1.2% among 310,000 | Q8BHY3;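 active = ratio plate-corrected score three or more library SD toward inhibition, starting fluorescence score within five deviations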;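 also: score derived from kinetic fluorescence span divided by baseline fluorescence per well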
# CHT inh – inhibitors of human choline transporter CHT. AID 488975. Q9GZV3. B-score at 10 µM. CHT-expressing cells, membrane potential dye, choline response; stronger effect = lower value. hit rate 0.86% among 310,000;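 active = B-score over 3 SD under the library average, and starting fluorescence ratio not unusually high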;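 also: choline stimulus applied at its EC90 after an EC20 pre-addition; B-score computed on integrated fluorescence ratio after choline addition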
# CHT activ conf – human CHT activation, confirmatory screen; CHT-expressing cells, membrane potential dye fluorescence (FDSS); % of choline EC20–EC90 response window; HEK293 expressing CHT LV-AA mutant; choline added at its EC20; hit rate 91% among 2,500; activation, % at 10 µM; shares compounds with CHT allo act;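 active = primary screen active, with duplicate mean activation above negative control mean plus 3 SD, cut at about 11% in these data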
# HEK293 MP dye – CHT activator counter-screen hit in parental HEK293 cells. ratio readout change at 10 µM, hits read low. hit rate 62% among 2,500. membrane potential dye fluorescence (FDSS); measured after EC20 choline addition. AID 623908. shares compounds with CHT allo act;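 active = duplicate-averaged ratio beyond 3 SD from buffer wells, up or down, though filed actives are nearly all decreases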
# Numbers stand for hits; 0 = inactive; - = no result shown; ! = not confirmed by another sample. Sampled rows, rich in hits. Any-hit rate of the full collection: about 2.3%.
SMILES,CHT allo act,ANO1 activ,TMEM16A inh,CHT inh,CHT activ conf,HEK293 MP dye
Cc1ccc(OCc2nc(C#N)c(NCc3ccco3)o2)cc1,0,0,0,0,-,-
COc1cc(C)ccc1OCC(=O)OCC(=O)c1[nH]c(C)c(C(C)=O)c1C,-,0,-,-,-,-
O=C(Nc1ccccc1)c1nc[nH]c1C(=O)NCCN(CCNC(=O)c1[nH]cnc1C(=O)Nc1ccccc1)CCNC(=O)c1[nH]cnc1C(=O)Nc1ccccc1,-,0,-,-,-,-
CCOc1ccc2c(c1)C(C)=CC(C)(C)N2S(=O)(=O)c1ccc(C)cc1,-,0,-,-,-,-
CC1CCN(Cc2c(C(=O)N/N=C/c3ccc(C(C)(C)C)cc3)nnn2-c2nonc2N)CC1,7.01,0,0,0,13.6,0
CCN1CCN(c2c(Cl)cccc2NC(=O)c2ccc([N+](=O)[O-])cc2)CC1,11.7,0,0,0,53.3,-66.8
COc1ccc(-c2nnc3ccc(SCC(=O)N4CCCCC4)nn23)cc1OC,0,0,0,0,20,0
CC(C)c1ccc(S(=O)(=O)N2CCN(C(=O)C3CCN(C(=O)c4ccc(F)cc4)CC3)CC2)cc1,0,0,0,0,-,-
O=C(CCNC(=O)c1ccc(Br)cc1)NCc1cccnc1,0,0,0,0,-,-
Cc1ccc(S(C)(=O)=O)cc1C(=O)OCC(=O)N(Cc1ccccc1)Cc1ccccc1,-,0,-,-,-,-
CCOC(=O)CSc1ccc2nnc(-c3ccncc3)n2n1,0,0,0,0,12,-33
Cc1cccc2nc(CSC(=N)N)c(Br)n12,0,0,0,0,28.0,-38
COc1ccc(Nc2c(-c3ccc(OC)cc3)nc3cnccn23)cc1,0,0,0,0,-,-
COc1ccccc1OCCOCCn1cnc2ccccc2c1=O,0,0,0,0,-,-
CN1CCN(Cc2cc(=O)oc3cc4c(cc23)CCC4)CC1,0,0,0,0,22.0,-49.4
Cc1c(C)c2ccc(OC(C)C(=O)NCCCn3ccnc3)c(C)c2oc1=O (stereo not given),0,0,0,0,62,-36
Cc1ccc(-c2cn(-c3ccccc3)c3[n+]2CCCS3)cc1,6.6!,0,0,0,50,-23
CCc1cc2c(CN3CCN(C)CC3)cc(=O)oc2cc1O,0,0,0,0,-,-
CCOc1cc(N2CCOCC2)c(OCC)cc1NC(=O)COC(=O)c1cc2ccccc2cc1O,7.5,0,0,0,17,0
CC(=O)Nc1ccc(NC(=O)CCCCCN2C(=O)c3ccccc3C2=O)cc1,0,0,0,0,-,-
CCOC(=O)c1ccc(NC(=O)CSc2nc(NC(=O)c3ccccc3)c3c(C)c(C)oc3n2)cc1,0,0,0,0,-,-
O=C1C2C3C=CC(O3)C2C(=O)N1N=Cc1ccc2c(c1)OCO2 (stereo not given),-,0,-,-,-,-
CN1CCC(=O)N([C@H](CN=[N+]=[N-])Cc2ccccc2)CC1,0,0,0,0,-,-
COc1ccc(C(CC(=O)N2CCCC(C)C2)c2c(OC)cc(OC)c3c(-c4ccccc4)cc(=O)oc23)cc1 (stereo not given),0,0,0,0,0,0
Cc1ccc(S(=O)(=O)N(C)CC(=O)N2CC(C)OC(C)C2)cc1 (stereo not given),0,0,0,0,-,-
SMILES,CHT allo act,ANO1 activ,TMEM16A inh,CHT inh,CHT activ conf,HEK293 MP dye
CCCn1c(N)c(C(=O)CSc2nnc(C3CC3)n2C2CC2)c(=O)[nH]c1=O,-,0,-,-,-,-
Cc1cc(-c2ccccc2)cc(-c2ccccc2)[n+]1C,6.8,0,0,0,79,-23
COc1ccc2occ(C(=O)c3coc4ccc(O)c(CN(C)C)c34)c2c1,7.61,0,0,0,31.6,-36.3
O=C(CSc1nnc(NC2CC2)s1)c1ccc[nH]1,-,0,-,-,-,-
O=C(NCC1CCCCC1)c1cccc(-c2ccc(O)cc2)c1,0,0,0,0,-,-
COc1cccc(CN(C)C(=O)c2ccc(COc3ccc(Cl)cc3)cc2)c1OC,0,0,0,0,-,-
COC(=O)c1ccc(CSc2ccc3nnc(-c4ccccn4)n3n2)o1,0,0,0,0,35.0,-35.6
COCCNc1cc(C)c(C#N)c2nc3ccccc3n12,0,0,0,0,24,-49
O=C(/C=C/c1ccccc1)OCCN1C(=O)c2ccccc2C1=O,0,0,0,0,-,-
Cc1cccn2c(=O)c(C=C(C#N)C#N)c(N3CCN(C)CC3)nc12,8.46,0,0,0,56.2,-65.3
Cc1cc(N2CCOCC2)c2c(N)c(Br)cc(C)c2n1,9.8,0,0,0,45,-66
CN(C)CCNC(=O)c1cc2c(=O)n(C)c3ccccc3c2n1C,0,0,0,0,42,-33
Cc1nc2ccc(NC(=O)c3ccccc3)cc2s1,0,0,0,0,-,-
Cc1ccc(S(=O)(=O)N2CCOCC2)cc1C(=O)NC1=NCCS1,-,0,-,-,-,-
CSc1nc(NCCCO)c2c3c(sc2n1)CN(C)CC3,0,0,0,0,41.1,-46.5
CCOc1cc2[nH]c(=S)n(C3CC3)c(=O)c2cc1OCC,0,0,0,0,-,-
O=C(c1ccco1)N1CCN(C(=O)C(c2ccccc2)c2ccccc2)CC1,0,0,0,0,-,-
CCCC[C@H]1COCCS(=O)(=O)N1Cc1cccc([N+](=O)[O-])c1,6.51,0,0,0,12.6,0
N#Cc1ccc(-c2cn(-c3ccccc3)c3[n+]2CCCS3)cc1,10,0,0,0,62,-65
Cn1c(C(=O)NC2CC2)cc2c(=O)n(C)c3ccccc3c21,0,0,0,0,36,-30
COc1ccc(-c2nc3cccc(C)n3c2NCc2ccco2)cc1OC,7.55,0,0,0,36.0,-42.3
CC1(C)Cc2c(sc3c2C2=NCCN2C=N3)CS1,9.5,0,0,0,34,-62
COc1ccc(Nc2c(-c3ccc(C)cc3)nc3cnccn23)cc1,0,0,0,0,49.4,-27.9
CCOC(=O)C(C#N)(Cc1ccc2ccccc2n1)Cc1ccc2ccccc2n1,-,0,-,-,-,-
Cc1csc2c(C#N)c(=O)c3c(n12)CCC3,6.6,0,0,0,49,-41
CCCCNS(=O)(=O)c1ccc2nc(SCC(N)=O)[nH]c2c1,0,0,0,0,-,-
COc1ccc(-n2cc(-c3ccccc3)[n+]3c2CCCCC3)cc1,6.5,0,0,0,55,0
COc1ccc(CCNCc2ccc(OCc3ccc(Cl)nc3)c(OC)c2)cc1OC,7.8,0,0,0,37,0
CCCC[C@@H]1C[C@H]1[C@@H](NC(=O)c1cccs1)c1ccc(Cl)cc1,0,-,0,0,28.6,0
